Screening results deposited in PubChem by The Scripps Research Institute Molecular Screening Center.
rat GALR2 ag: GALR2 (rat) receptor agonism; O08726; cell-based GALR2 agonist screen; activation, % at 10 µM; actives 0.5% (n = 16,000); AID 833; in the data active means activation above about 15%
Target sequence (O08726 whole entry, looked up): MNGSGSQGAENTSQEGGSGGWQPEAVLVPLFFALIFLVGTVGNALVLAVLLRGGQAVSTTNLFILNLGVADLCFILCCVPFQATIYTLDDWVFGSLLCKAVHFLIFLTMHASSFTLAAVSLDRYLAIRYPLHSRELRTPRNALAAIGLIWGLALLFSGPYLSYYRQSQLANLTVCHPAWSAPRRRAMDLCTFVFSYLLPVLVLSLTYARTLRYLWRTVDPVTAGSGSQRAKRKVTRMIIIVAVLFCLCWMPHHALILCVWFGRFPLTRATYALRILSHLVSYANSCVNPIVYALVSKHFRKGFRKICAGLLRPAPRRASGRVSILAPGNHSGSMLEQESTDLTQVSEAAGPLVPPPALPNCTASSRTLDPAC
S1P1 ag: S1P1 (human) receptor agonism. actives 1.5% (n = 16,000). P21453. activation, % at 4.5 µM. S1P1 agonist cell-based reporter assay; in the data active means activation above about 80%
TLR4-MyD88 inh: blocks binding of human TLR4 to MyD88. O00206. Cell-based TLR4-MyD88 binding inhibition assay. inhibition, % at 10 µM. actives 0.06% (n = 16,000); in the data active means inhibition above about 45%
NOTCH agonist: agonists of NOTCH signaling; activation, % at 2.5 µM; AID 434982; actives 0.4% (n = 15,000); NOTCH signaling luciferase reporter cells, luminescence; in the data active means activation above about 2.2%
Numbers stand for hits. This is a sample that favours compounds with a hit; in the whole collection about 2.4% have one here.

How did Cn1cnnc1S/C=C/C(=O)c1ccc(F)cc1 do in these assays?
rat GALR2 ag: inactive; S1P1 ag: inactive; TLR4-MyD88 inh: inactive; NOTCH agonist: inactive

Results for Cc1cc(C(=O)/C(C#N)=N/Nc2cccc(Cl)c2)n(C(C)(C)C)n1 ?
rat GALR2 ag: inactive; S1P1 ag: 88.4; TLR4-MyD88 inh: inactive; NOTCH agonist: inactive

How did N#C/C(=C\Nc1cc(C(F)(F)F)cc(C(F)(F)F)c1)S(=O)(=O)Cc1ccc(Cl)cc1 do in these assays?
rat GALR2 ag: inactive; S1P1 ag: 100.4; TLR4-MyD88 inh: inactive; NOTCH agonist: inactive

Results for COc1ccc(/C=C/c2nc(-c3ccc(OS(=O)(=O)N(C)C)cc3)no2)c(Cl)c1OC ?
rat GALR2 ag: inactive; S1P1 ag: inactive; TLR4-MyD88 inh: inactive; NOTCH agonist: inactive

What do the screens show for `Cc1nc([N+](=O)[O-])cn1CCCOc1ccc(Cl)cc1`?
rat GALR2 ag: inactive; S1P1 ag: inactive; TLR4-MyD88 inh: inactive; NOTCH agonist: inactive

Results for CCOC(=O)/C(C#N)=N/Nc1ccsc1C(=O)OC ?
rat GALR2 ag: inactive; S1P1 ag: inactive; TLR4-MyD88 inh: inactive; NOTCH agonist: inactive

Results for CCOC(=O)c1c(C)nsc1N/N=C(\C#N)C(=O)c1ccc(Cl)cc1 ?
rat GALR2 ag: inactive; S1P1 ag: 113.0; TLR4-MyD88 inh: inactive

What do the screens show for `COc1cc(CN(C(=O)c2cccc([N+](=O)[O-])c2)c2cccc(F)c2)cc(OC)c1OC`?
rat GALR2 ag: inactive; S1P1 ag: inactive; TLR4-MyD88 inh: inactive; NOTCH agonist: inactive

Results for N#Cc1ccc(N2CCCN(S(=O)(=O)c3cccs3)CC2)nc1 ?
rat GALR2 ag: inactive; S1P1 ag: inactive; TLR4-MyD88 inh: inactive; NOTCH agonist: inactive

How did Clc1ccc(-c2nc(-c3[nH]ncc3Br)no2)cc1 do in these assays?
rat GALR2 ag: inactive; S1P1 ag: inactive; TLR4-MyD88 inh: inactive; NOTCH agonist: inactive

Results for O=[N+]([O-])c1ccc(C=Nc2ccc(Oc3ccc(Cl)cc3)cc2)s1 ?
rat GALR2 ag: inactive; S1P1 ag: inactive; TLR4-MyD88 inh: inactive; NOTCH agonist: inactive

What do the screens show for `CCOC(=O)Cn1c(=O)c(-c2nc(-c3ccc(Cl)cc3)cs2)cn(C(C)C)c1=O`?
rat GALR2 ag: 15.6; S1P1 ag: inactive; TLR4-MyD88 inh: inactive; NOTCH agonist: inactive

What do the screens show for `Cc1nc(C(F)(F)F)ccc1C(=O)NCCNC(=O)OC(C)(C)C`?
rat GALR2 ag: inactive; S1P1 ag: inactive; TLR4-MyD88 inh: inactive; NOTCH agonist: inactive

What do the screens show for `Cc1nn(-c2ccccc2)nc1CNC(=O)C1=Cc2ccccc2OC1`?
rat GALR2 ag: inactive; S1P1 ag: inactive; TLR4-MyD88 inh: inactive; NOTCH agonist: 2.3

What do the screens show for `COc1ccc(-c2nc(-c3ccc(OS(=O)(=O)N(C)C)cc3)no2)cc1OC`?
rat GALR2 ag: inactive; S1P1 ag: 107.3; NOTCH agonist: inactive

What do the screens show for `CCOC(=O)c1c(NC(=O)c2ccc3ncccc3c2)sc(C)c1C`?
rat GALR2 ag: 41.8; S1P1 ag: inactive; NOTCH agonist: inactive

How did C=CCSc1nnc(-c2ccc(C(F)(F)F)nc2C)o1 do in these assays?
rat GALR2 ag: inactive; S1P1 ag: inactive; TLR4-MyD88 inh: inactive; NOTCH agonist: inactive

Results for COc1ccc(OC)c(NC(=O)Nc2cccc(C(F)(F)F)c2)c1 ?
rat GALR2 ag: inactive; S1P1 ag: inactive; TLR4-MyD88 inh: inactive; NOTCH agonist: inactive

How did Cc1nc(-c2cc(C#N)c(NCc3ccccc3)nc2C)cs1 do in these assays?
rat GALR2 ag: inactive; S1P1 ag: 84.6; TLR4-MyD88 inh: inactive; NOTCH agonist: inactive

How did O=C(CC1SC(=NC2CC3C=CC2C3)NC1=O)Nc1cc(Cl)ccc1Cl (stereo not drawn) do in these assays?
rat GALR2 ag: inactive; S1P1 ag: inactive; TLR4-MyD88 inh: inactive; NOTCH agonist: inactive

Results for CCOC(=O)C1CCN(c2ccc(C(C)=O)cc2NC(=S)Nc2cc(Cl)ccc2Cl)CC1 ?
rat GALR2 ag: inactive; S1P1 ag: inactive; TLR4-MyD88 inh: inactive; NOTCH agonist: 5.9

How did CN1c2ccsc2C(=O)/C(=N\Nc2cccc(C(F)(F)F)c2)S1(=O)=O do in these assays?
rat GALR2 ag: inactive; S1P1 ag: 87.2; TLR4-MyD88 inh: inactive; NOTCH agonist: inactive

How did CSC(=NCc1c(N(C)C)cccc1N(C)C)NS(=O)(=O)c1ccccc1 do in these assays?
rat GALR2 ag: inactive; S1P1 ag: 94.8; TLR4-MyD88 inh: inactive

What do the screens show for `COC(=O)c1cc(NC(=O)/C=C/C(=O)O)ccc1N1CCOCC1`?
rat GALR2 ag: inactive; S1P1 ag: inactive; TLR4-MyD88 inh: inactive; NOTCH agonist: inactive

What do the screens show for `Cn1nc(-c2ccc(S(=O)(=O)Nc3ccccc3N3CCOCC3)s2)cc1C(F)(F)F`?
rat GALR2 ag: inactive; S1P1 ag: inactive; TLR4-MyD88 inh: inactive; NOTCH agonist: inactive

How did O=[N+]([O-])c1cc(C2SCCS2)ccc1SCc1ccco1 do in these assays?
rat GALR2 ag: inactive; S1P1 ag: 99.5; TLR4-MyD88 inh: inactive; NOTCH agonist: inactive

Results for COc1ccc(C(=O)Nc2nc(-c3ccc(C)c(Cl)c3)c(C)s2)cc1 ?
rat GALR2 ag: 17.5; S1P1 ag: inactive; TLR4-MyD88 inh: inactive; NOTCH agonist: inactive

Results for COc1ccc(-c2cc(C(F)(F)F)n3nc(-c4ccco4)cc3n2)cc1OC ?
rat GALR2 ag: 26.9; S1P1 ag: inactive; TLR4-MyD88 inh: inactive; NOTCH agonist: inactive
